Experiment [1] deals with Fibroblast growth factor receptor 4 (Homo sapiens) (UniProt P22455). The note with it: at 1 µM.
Experiment [2] deals with Tyrosine-protein kinase Fgr (Homo sapiens) (UniProt P09769). The note with it: at 0.1 µM.
For experiment [3] the target is unchanged. Particulars: at 1 µM.
Experiment [4] deals with Vascular endothelial growth factor receptor 1 (Homo sapiens) (UniProt P17948). Particulars: at 0.1 µM.
The target is the same in experiment [5]. Particulars: at 1 µM.
The target in experiment [6] is Receptor-type tyrosine-protein kinase FLT3 (Homo sapiens) (UniProt P36888). The note with it: at 0.1 µM.
For experiment [7] the target is unchanged. Particulars: at 1 µM.
The subject of experiment [8] is T1, Receptor-type tyrosine-protein kinase FLT3 (Homo sapiens), P36888 [D835Y].
T1 sequence (whole entry): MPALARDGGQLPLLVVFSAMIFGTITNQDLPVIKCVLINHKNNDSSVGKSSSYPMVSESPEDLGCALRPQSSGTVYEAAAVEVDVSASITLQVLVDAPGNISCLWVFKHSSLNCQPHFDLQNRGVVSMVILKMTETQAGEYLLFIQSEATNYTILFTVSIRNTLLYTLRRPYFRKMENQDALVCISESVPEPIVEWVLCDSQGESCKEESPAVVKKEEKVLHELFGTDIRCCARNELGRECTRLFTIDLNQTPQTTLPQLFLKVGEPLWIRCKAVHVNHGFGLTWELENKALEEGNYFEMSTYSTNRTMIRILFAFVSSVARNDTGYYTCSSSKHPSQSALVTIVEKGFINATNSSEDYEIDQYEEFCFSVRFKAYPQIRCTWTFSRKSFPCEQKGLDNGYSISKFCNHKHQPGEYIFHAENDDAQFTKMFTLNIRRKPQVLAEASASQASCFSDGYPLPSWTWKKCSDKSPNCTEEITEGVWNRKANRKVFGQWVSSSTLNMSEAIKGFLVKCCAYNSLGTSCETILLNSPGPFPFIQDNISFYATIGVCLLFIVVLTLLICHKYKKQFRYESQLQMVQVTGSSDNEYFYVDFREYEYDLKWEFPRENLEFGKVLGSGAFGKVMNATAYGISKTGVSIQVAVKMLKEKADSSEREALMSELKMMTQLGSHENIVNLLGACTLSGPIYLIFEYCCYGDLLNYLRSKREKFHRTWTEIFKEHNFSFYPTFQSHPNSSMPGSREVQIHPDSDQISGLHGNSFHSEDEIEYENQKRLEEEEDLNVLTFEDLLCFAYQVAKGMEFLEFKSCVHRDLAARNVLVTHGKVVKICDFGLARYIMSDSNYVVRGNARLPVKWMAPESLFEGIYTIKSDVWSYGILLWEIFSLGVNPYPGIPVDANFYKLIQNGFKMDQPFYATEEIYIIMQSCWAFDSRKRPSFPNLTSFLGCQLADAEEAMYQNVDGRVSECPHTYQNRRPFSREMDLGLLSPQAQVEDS
The note with it: at 0.1 µM.

Experiment [9] deals with Non-receptor tyrosine-protein kinase TYK2 (Homo sapiens) (UniProt P29597). The note with it: at 1 µM.
Experiment [10] has as its target T2, Tyrosine-protein kinase receptor TYRO3 (Homo sapiens) (UniProt Q06418).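 Further: reported percentages are averaged inhibition values of TYRO3 kinase activity.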
T2 sequence (whole entry): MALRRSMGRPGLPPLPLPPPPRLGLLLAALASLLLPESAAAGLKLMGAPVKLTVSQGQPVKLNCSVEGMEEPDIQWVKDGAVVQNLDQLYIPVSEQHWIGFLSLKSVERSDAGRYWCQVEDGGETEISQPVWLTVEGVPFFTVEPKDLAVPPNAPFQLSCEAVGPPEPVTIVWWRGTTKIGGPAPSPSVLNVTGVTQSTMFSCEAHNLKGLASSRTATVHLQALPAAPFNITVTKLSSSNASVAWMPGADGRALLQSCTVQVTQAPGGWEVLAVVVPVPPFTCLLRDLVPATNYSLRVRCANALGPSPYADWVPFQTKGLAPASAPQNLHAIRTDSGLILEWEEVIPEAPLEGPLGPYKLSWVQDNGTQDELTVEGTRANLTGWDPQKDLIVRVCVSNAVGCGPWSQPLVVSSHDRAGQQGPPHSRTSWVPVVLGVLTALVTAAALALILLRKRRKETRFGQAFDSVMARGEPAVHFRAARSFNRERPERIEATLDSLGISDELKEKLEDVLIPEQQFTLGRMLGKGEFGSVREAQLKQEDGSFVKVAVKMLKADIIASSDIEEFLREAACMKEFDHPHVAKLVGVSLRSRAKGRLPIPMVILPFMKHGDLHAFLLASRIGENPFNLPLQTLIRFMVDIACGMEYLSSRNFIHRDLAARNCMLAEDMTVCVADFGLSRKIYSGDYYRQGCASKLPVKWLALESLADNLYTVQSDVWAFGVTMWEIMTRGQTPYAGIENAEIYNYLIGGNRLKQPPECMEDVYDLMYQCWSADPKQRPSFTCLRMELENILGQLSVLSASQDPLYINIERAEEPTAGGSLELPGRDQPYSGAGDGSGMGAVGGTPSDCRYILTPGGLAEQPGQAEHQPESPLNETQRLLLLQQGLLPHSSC
Particulars: at 0.1 µM.

Sequence of Fibroblast growth factor receptor 4 (Homo sapiens) (P22455 22-802 limits assumed): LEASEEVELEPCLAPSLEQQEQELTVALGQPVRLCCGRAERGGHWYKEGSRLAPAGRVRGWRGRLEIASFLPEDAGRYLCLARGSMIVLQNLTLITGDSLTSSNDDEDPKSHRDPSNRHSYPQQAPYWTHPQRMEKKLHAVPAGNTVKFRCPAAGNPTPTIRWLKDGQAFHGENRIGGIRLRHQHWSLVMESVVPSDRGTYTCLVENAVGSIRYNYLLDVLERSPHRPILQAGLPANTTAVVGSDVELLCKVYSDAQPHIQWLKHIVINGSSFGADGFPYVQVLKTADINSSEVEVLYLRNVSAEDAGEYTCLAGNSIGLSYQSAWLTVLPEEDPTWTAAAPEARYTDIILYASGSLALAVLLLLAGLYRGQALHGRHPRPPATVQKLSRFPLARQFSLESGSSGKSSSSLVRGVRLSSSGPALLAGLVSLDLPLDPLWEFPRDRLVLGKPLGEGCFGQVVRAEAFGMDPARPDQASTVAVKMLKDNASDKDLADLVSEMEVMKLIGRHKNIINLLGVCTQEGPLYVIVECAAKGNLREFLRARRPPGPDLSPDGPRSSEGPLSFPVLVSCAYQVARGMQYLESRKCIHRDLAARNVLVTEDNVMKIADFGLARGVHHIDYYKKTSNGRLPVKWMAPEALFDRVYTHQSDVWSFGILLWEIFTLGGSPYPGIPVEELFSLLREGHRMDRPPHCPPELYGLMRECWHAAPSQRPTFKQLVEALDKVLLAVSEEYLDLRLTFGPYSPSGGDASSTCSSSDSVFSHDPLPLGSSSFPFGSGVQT
Sequence of Vascular endothelial growth factor receptor 1 (Homo sapiens) (P17948 whole entry): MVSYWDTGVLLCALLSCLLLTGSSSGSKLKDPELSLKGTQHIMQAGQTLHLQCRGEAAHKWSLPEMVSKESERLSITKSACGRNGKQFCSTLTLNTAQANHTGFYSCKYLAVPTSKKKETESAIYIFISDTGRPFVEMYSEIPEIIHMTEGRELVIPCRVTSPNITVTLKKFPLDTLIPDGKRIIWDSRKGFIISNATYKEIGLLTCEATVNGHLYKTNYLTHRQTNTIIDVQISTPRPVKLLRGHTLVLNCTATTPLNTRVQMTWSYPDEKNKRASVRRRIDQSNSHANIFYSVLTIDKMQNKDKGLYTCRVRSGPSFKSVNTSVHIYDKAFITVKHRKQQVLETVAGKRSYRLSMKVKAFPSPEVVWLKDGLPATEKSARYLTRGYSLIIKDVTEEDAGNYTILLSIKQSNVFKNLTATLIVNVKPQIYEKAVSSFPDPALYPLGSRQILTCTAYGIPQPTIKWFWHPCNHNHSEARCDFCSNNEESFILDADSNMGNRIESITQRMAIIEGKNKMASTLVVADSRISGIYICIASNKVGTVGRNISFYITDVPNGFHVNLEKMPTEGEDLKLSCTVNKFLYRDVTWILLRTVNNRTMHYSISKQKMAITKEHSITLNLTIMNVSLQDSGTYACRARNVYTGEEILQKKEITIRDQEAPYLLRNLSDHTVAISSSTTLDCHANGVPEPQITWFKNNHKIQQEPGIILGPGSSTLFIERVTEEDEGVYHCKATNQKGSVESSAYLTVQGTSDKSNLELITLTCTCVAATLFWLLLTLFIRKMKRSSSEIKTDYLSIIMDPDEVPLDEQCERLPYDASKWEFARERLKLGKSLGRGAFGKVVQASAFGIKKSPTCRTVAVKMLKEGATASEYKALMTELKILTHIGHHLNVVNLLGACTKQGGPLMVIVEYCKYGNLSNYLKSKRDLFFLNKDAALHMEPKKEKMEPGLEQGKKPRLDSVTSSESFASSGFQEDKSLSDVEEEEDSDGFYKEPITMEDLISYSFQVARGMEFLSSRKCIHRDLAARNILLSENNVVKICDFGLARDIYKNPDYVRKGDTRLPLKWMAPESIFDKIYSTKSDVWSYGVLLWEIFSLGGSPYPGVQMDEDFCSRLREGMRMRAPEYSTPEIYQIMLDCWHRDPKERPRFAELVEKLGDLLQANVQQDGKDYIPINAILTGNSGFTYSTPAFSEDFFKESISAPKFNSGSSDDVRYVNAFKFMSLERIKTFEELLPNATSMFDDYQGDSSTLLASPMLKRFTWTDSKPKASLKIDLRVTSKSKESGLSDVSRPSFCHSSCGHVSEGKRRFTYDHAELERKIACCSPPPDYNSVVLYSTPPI
Sequence of Non-receptor tyrosine-protein kinase TYK2 (Homo sapiens) (P29597 whole entry): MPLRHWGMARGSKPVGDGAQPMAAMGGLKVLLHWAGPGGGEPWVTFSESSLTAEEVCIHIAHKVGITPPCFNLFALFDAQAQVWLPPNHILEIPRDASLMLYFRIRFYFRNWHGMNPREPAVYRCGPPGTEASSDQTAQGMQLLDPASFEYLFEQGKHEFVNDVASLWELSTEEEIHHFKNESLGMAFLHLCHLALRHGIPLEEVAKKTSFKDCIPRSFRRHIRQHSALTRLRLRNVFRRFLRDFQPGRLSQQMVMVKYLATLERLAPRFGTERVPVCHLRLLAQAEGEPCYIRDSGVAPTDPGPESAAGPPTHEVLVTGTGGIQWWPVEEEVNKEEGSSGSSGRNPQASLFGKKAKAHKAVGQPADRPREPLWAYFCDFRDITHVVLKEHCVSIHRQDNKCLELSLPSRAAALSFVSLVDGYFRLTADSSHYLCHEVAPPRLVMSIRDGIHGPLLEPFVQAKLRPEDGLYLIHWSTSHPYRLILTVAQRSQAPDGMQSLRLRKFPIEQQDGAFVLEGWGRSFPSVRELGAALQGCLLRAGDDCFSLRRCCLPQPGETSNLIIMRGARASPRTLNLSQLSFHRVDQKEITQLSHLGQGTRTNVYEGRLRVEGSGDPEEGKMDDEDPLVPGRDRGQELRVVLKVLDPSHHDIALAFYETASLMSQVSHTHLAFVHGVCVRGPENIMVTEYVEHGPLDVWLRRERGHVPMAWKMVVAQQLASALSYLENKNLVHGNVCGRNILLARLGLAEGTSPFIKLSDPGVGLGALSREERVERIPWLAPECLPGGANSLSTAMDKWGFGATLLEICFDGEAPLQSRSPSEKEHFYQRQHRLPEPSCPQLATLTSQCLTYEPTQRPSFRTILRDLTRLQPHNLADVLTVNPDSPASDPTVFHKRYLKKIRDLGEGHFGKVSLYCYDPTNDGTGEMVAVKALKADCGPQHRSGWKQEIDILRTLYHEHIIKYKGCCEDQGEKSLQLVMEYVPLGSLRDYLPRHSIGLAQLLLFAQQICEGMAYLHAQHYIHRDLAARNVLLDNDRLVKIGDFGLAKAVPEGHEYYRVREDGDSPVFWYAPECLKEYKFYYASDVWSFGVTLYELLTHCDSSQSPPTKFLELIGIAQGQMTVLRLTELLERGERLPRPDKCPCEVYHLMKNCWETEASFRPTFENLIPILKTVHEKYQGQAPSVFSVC
Sequence of Tyrosine-protein kinase Fgr (Homo sapiens) (P09769 2-529 limits assumed): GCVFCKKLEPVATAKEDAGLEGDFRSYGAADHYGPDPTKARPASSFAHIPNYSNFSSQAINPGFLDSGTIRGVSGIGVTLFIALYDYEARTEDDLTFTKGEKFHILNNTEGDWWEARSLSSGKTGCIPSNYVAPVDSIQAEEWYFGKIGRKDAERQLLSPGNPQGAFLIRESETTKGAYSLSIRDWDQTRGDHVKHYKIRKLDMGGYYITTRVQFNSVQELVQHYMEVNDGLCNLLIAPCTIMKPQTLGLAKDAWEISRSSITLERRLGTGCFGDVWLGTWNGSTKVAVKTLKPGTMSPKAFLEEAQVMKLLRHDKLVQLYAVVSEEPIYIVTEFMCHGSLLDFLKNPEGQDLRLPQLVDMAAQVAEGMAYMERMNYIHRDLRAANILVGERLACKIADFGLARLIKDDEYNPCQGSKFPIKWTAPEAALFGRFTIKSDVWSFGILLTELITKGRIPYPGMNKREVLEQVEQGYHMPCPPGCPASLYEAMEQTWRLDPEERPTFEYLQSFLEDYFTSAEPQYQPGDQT

With `c1ccc(-c2nc3n(c2-c2ccc4c(c2)OCO4)CCC3)nc1`, the inhibition (as a rule, the change of the read-out against control, counted positive when it falls) in experiment [1] was 1.32%; in experiment [2] it was -0.63%; in [3], 0.17%; in experiment [4], 1.18%; in [5] it was 0.86%; in [6] it was 1.13%. Moreover, the inhibition in experiment [7] is 0.36%; in experiment [8], -1.36%; in experiment [9], -1.07%; in experiment [10] it was 0.75%.
For `COC(=O)c1sc(-n2cnc3cc(OC)c(OC)cc32)cc1OCc1ccccc1C(F)(F)F`, the inhibition came to 1.85% in experiment [1]; 3.32% in [2]; 17.2% in experiment [3]; 1.32% in experiment [4]; 9.57% in experiment [5]; 2.55% in [6]. Besides, the inhibition in experiment [7] was 8.27%; in experiment [8] it was -4.92%; in experiment [9], -3.12%; in experiment [10] it was 2.58%.
With `c1cc(-c2cnn3nc(N4CCOCC4)ccc23)nc(NC2CC2)n1`, the inhibition in experiment [1] was 1.73%; in experiment [2] it was 3.22%; in [3], 8.79%; in [4] it was 3.82%; in [5], 8.82%; in experiment [6], 4.34%. Also, the inhibition in [7] is 17.2%; in [8], 7.24%; in experiment [9], -4.59%; in experiment [10] it was -0.77%.
For the molecule `Cc1cccc(Nc2ncc(-c3ccccc3)o2)c1`, the inhibition in [1] turned out to be 1.36%; in experiment [2] it was 2.72%; in experiment [3], 9.59%; in experiment [4], 1.05%; in experiment [5], 11%; in experiment [6] it was 39.8%. Moreover, the inhibition in [7] is 81%; in [8] it was -4.74%; in experiment [9], -4.11%; in experiment [10], 1.56%.
`Fc1ccc(-c2nn3ccccc3c2-c2ccncc2)cc1`: the inhibition is 2.03% in experiment [1]; -0.1% in experiment [2]; 6.02% in [3]; 1.98% in [4]; 2.63% in experiment [5]; -0.06% in experiment [6]. For the same molecule, the inhibition in experiment [7] was 2.86%; in experiment [8], -0.98%; in experiment [9] it was -0.08%; in [10], 0.22%.
As to `CCn1c(-c2nonc2N)nc2c(C#CC(C)(C)O)ncc(OC3CCNCC3)c21`, the inhibition in experiment [1] was -1.22%; in experiment [2], 1.43%; in experiment [3], 4.57%; in [4] it was 5.67%; in [5], 16.4%; in [6], 3.32%. Moreover, the inhibition in [7] was 3.82%; in experiment [8], 1.56%; in [9] it was -1.36%; in experiment [10], 2.05%.
In the case of `CCN1CCC(CC(=O)Nc2n[nH]c3nnc(-c4cccc(F)c4F)cc23)CC1`, the inhibition in experiment [1] is -2.43%; in experiment [2], 2.47%; in experiment [3] it was 1.19%; in experiment [4] it was 0.64%; in experiment [5], -0.57%; in experiment [6], 3.74%. In addition, the inhibition in [7] was 1.44%; in experiment [9], 2.26%; in [10], 1.36%.
On to `NC(=O)c1sc(-n2cnc3ccc(C(F)(F)F)cc32)cc1OCc1ccccc1Br`, for which the inhibition in experiment [1] was found to be 2.14%; in experiment [2], 3.5%; in [3], 1.54%; in experiment [4] it was 1.4%; in [5] it was 4.1%; in experiment [6] it was 1.91%. Moreover, the inhibition in experiment [7] was 1.02%; in [8], -2.48%; in experiment [9], -3.62%; in experiment [10], 3.13%.
As to `CN1CCC(n2cnc(-c3ccc(F)cc3)c2-c2ccnc(N)n2)CC1`, the inhibition in experiment [1] was 4.3%; in experiment [2], 4.22%; in [3], 8.36%; in [4], -0.81%; in experiment [5], 2.41%; in [6], -0.36%. Further, the inhibition is 1.76% in [7], -8.15% in experiment [8], -0.01% in experiment [9] and 1.97% in experiment [10].
Turning to `COc1cc2ncn(-c3cc(OCc4ccccc4C(F)(F)F)c(C(=O)N(C)C)s3)c2cc1OC`, the inhibition in [1] is 2.15%; in [2], 0.95%; in [3], 6.42%; in experiment [4] it was -0.21%; in experiment [5], 6.59%; in experiment [6] it was -1.41%. Also, the inhibition in experiment [7] was 0.81%; in experiment [8], -1.94%; in experiment [9], 1.47%; in experiment [10], 0.67%.
`COC(=O)Nc1nc2ccc(Oc3ccc(NC(=O)Nc4cccc(Cl)c4)cc3)cc2[nH]1`: the inhibition is -0.03% in experiment [1]; 2.28% in experiment [2]; 4.23% in experiment [3]; 28.6% in experiment [4]; 56.8% in experiment [5]; 21.1% in experiment [6]. For the same molecule, the inhibition in [7] is 57.2%; in experiment [8], -4.92%; in experiment [9] it was -0.96%; in experiment [10], 3.45%.
In the case of `CC1=C(C(=O)Nc2cc(Cl)c3[nH]ncc3c2)C(c2ccc(C(F)(F)F)cc2)CC(=O)N1` (stereo not drawn), the inhibition in experiment [1] was 2.25%; in experiment [2], 2.78%; in experiment [3] it was 4.88%; in experiment [4], -0.55%; in experiment [5] it was -1.53%; in [6], 1.66%. In addition, the inhibition in [7] is 3.1%; in [8], -4.83%; in experiment [9], -1.04%; in experiment [10], 3.7%.
As for `Fc1ccc(-c2nn3ncccc3c2-c2ccnc(Nc3ccc4c(c3)OCCO4)n2)cc1`, the inhibition in experiment [1] was 3.32%; in experiment [2], 68.2%; in [3], 84%; in [4] it was 7.67%; in experiment [5] it was 30.8%; in experiment [6] it was 2.79%. The inhibition in experiment [7] was 6.52%; in experiment [8], -1.97%; in experiment [9] it was -3.36%; in experiment [10], 5.85%.
With `FC(F)(F)c1cccc(-c2nn3ncccc3c2-c2ccnc(Nc3ccc4c(c3)OCCO4)n2)c1`, the inhibition stood at 2.21% in [1]; 32.5% in experiment [2]; 75.3% in experiment [3]; 0.57% in experiment [4]; 12% in [5]; 0.74% in experiment [6]. The inhibition was -3.8% in [8], -3.08% in experiment [9] and 4.46% in experiment [10].

(Values after ChEMBL document CHEMBL1961873, “Compounds: GSK PKIS; Assays: Nanosyn kinase panel” (2012).)
